# Results: PubChem BioAssay (NCATS)
# Calls of active or inactive are those of the source. Calls follow the shape of the dose curve; as a rule, active = well fitted curve in the direction sought with a large enough effect; inconclusive = small, poorly fitted or top-dose-only effect, or another doubt; inactive = no such curve, though single readings can be large or run the other way.
# Test: Cellular Toxicity (caspase-3) MRC-5 (AID 659);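 as to caspase-3 activation: 0% = DMSO basal and 100% = 10 µM staurosporine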
# Conditions: MRC-5 cells, luminescence; Potency: caspase-3 activation; series mostly up to 91.7 µM; caspase-3 activation: at the top concentration
# Text: NIH Chemical Genomics Center [NCGC]
# NIH Molecular Libraries Screening Centers Network [MLSCN]
# National Institutes of Environmental Health Sciences [NIEHS]
# National Toxicology Program [NTP]
# We have developed a 1536-well cell-based assay for quantitative high throughput screening (qHTS) against a number of cell lines to determine in vitro caspase 3/7 activity of small molecules. This particular assay uses the MRC-5 cell line which is derived from human normal lung fibroblasts.
# NCGC Assay Protocol Summary:
# The Caspase-Glo 3/7 assay (Promega) is a homogeneous method to measure caspase-3 and caspase-7 activities in cultured cells. The quantitation of caspase 3/7 activity is based on the cleavage of a peptide-aminoluciferin substrate. After caspase cleaves the substrate the free aminoluciferin is liberated and serves as the substrate of luciferase, which generates the light. The luminescent signal is proportional to amount of caspase 3/7 activity present.
# Using the Caspase-Glo 3/7 assay, the amount of caspase 3/7 activity was measured in the MRC-5 line with complete culture medium following compound treatment for 16 hours. The assay was performed in opaque white 1536-well plates. In the screen, tamoxifen and staurosporine were used as positive controls. Library compounds were measured for their ability to cause the activation of caspase 3/7 in the cell line, as reflected by an increase in luminescence signal, in a concentration-dependent manner. Data were normalized to the controls for basal activity (DMSO only) and 100% stimulation (10 uM staurosporine). AC50 values were determined from concentration-response data modeled with the standard Hill equation.
# qHTS protocol for caspase 3/7 assay in MRC-5 cells
# [Step] [Parameter] [Value] [Description]
# 1. Reagent; 5 uL; 1500 MRC-5 cells/well
# 2. Time; 5 hr; 37 °C incubation
# 4. Controls; 23 nL; Tamoxifen 0.23 uM to 100 uM & staurosporine 1.4 pM to 100 uM
# 5. Time; 16 hr; 37 °C incubation
# 6. Reagent; 5 uL; Caspase-Glo 3/7 reagent
# 7. Time; 1 hr; Room Temperature
# 8. Detection; Luminescence; Viewlux plate reader
# Keywords: caspase 3/7, apoptosis, MRC-5 cell line, luminescence, NTPHTS, NTPHTS_NCGC, NIEHS, EPA, DSSTox, MLSMR, MLSCN, NIH Roadmap, qHTS, NCGC
# Potency is read from the fitted curve at half-maximal effect.
Compound,caspase-3 activation,Potency
CC1(C)[C@@H]2CC[C@@]1(C)C(=O)C2,-0.1% (inactive),–
NCCNCCNCCNCCN,0.892% (inactive),–
Oc1cccc(O)c1,-0.88% (inactive),–
NCCNCCNCCN,0.473% (inactive),–
CN(C)CCC=C1c2ccccc2CCc2ccccc21,11.7% (inactive),–
Cc1c(O)cccc1C(=O)N[C@@H](CSc1ccccc1)[C@H](O)CN1C[C@H]2CCCC[C@H]2C[C@H]1C(=O)NC(C)(C)C,–,50.1 µM (active)
NC(=O)N/N=C/c1ccc([N+](=O)[O-])o1,1.31% (inactive),–
Cc1cc2nc3c(=O)[nH]c(=O)nc-3n(C[C@H](O)[C@H](O)[C@H](O)CO)c2cc1C,0.141% (inactive),–
COC(=O)C1=C(C)NC(C)=C(C(=O)OC)C1c1ccccc1[N+](=O)[O-],-1.57% (inactive),–
Nc1ccc(S(=O)(=O)Nc2nccs2)cc1,4.54% (inactive),–
CCCCOC(=O)c1ccc(O)cc1,-0.514% (inactive),–
CCCCCCCCCCCCOS(=O)(=O)O,–,inactive
COc1ccccc1O,–,inactive
CC12CCC(CC1)C(C)(C)O2,1.09% (inactive),–
C[C@]12C[C@H](O)[C@H]3[C@@H](CCC4=CC(=O)CC[C@@]43C)[C@@H]1CC[C@@H]2C(=O)CO,2.02% (inactive),–
NC(=O)c1ncn([C@@H]2O[C@H](CO)[C@@H](O)[C@H]2O)n1,-1.03% (inactive),–
O=C1c2c(O)cccc2Cc2cccc(O)c21,2.04% (inactive),–
[Cl][In]([Cl])[Cl],1.08% (inactive),–
Cc1cc(CC(=O)O)n(C)c1C(=O)c1ccc(Cl)cc1,4.42% (inactive),–
O=C1O[C@H]([C@@H](O)CO)C(O)=C1O,2.02% (inactive),–
